# Results reported in PubChem BioAssay AID1159580 (chemical genetic matrix, 2015).
# Where “and” joins values, the source holds several entries; their conditions need not be identical. Identical values can stand only once. The whole screen tested about 5,500 compounds, of which about 2,000 (36%) were called active. Not shown: some 18% with an inconclusive outcome. This is one part of the list. Values without a mark were called inactive. No stated cut-off is given here; in the data, active means normalized growth mostly below about 0.91 (no sharp cut-off); inconclusive means no clear call, values can overlap the other calls; inactive means mostly above about 0.92.
# Experiment: chemical genetic growth profiling, strain panel (AID 1159580);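 further: tested at 20 µM; growth read once vehicle control cultures reached saturation at 30 °C; 1 = growth at the plate median or of vehicle wells; lower values mean less growth of the strain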
# Details: growth OD
compound,measurement,setting,value
NC1(C(=O)O)CCC1,normalized growth,"S. cerevisiae deletion strains, locus YAL013W, strain DEP1, hits give low values",0.911
same,normalized growth,"S. cerevisiae deletion strains, locus YBR021W, strain FUR4, hits give low values",0.992
same,normalized growth,"S. cerevisiae deletion strains, locus YBR229C, strain ROT2, hits give low values",1.01
same,normalized growth,"S. cerevisiae deletion strains, locus YCL029C, strain bik1, hits give low values",0.997
same,normalized growth,"S. cerevisiae deletion strains, locus YDL035C, strain GPR1, hits give low values",0.956
same,normalized growth,"S. cerevisiae deletion strains, locus YDL074C, strain BRE1, hits give low values",0.836
same,normalized growth,"S. cerevisiae deletion strains, locus YDL101C, strain DUN1, hits give low values",0.992
same,normalized growth,"S. cerevisiae deletion strains, locus YDL134C, strain PPH21, hits give low values",1.01
same,normalized growth,"S. cerevisiae deletion strains, locus YDL185W, strain tfp1, hits give low values",0.974
same,normalized growth,"S. cerevisiae deletion strains, locus YDL192W, strain arf1, hits give low values",0.974
same,normalized growth,"S. cerevisiae deletion strains, locus YDR101C, strain arx1, hits give low values",0.966
same,normalized growth,"S. cerevisiae deletion strains, locus YDR150W, strain NUM1, hits give low values",1
same,normalized growth,"S. cerevisiae deletion strains, locus YDR162C, strain NBP2, hits give low values",0.99
same,normalized growth,"S. cerevisiae deletion strains, locus YDR318W, strain mcm21, hits give low values",0.963
same,normalized growth,"S. cerevisiae deletion strains, locus YDR388W, hits give low values",0.988
same,normalized growth,"S. cerevisiae deletion strains, locus YDR502C, strain sam2, hits give low values",0.936
same,normalized growth,"S. cerevisiae deletion strains, locus YEL061C, strain CIN8, hits give low values",1
same,normalized growth,"S. cerevisiae deletion strains, locus YER110C, hits give low values",0.959
same,normalized growth,"S. cerevisiae deletion strains, locus YER155C, strain BEM2, hits give low values",1.03
same,normalized growth,"S. cerevisiae deletion strains, locus YER167W, strain BCK2, hits give low values",0.952
same,normalized growth,"S. cerevisiae deletion strains, locus YGL078C, strain dbp3, hits give low values",0.996
same,normalized growth,"S. cerevisiae deletion strains, locus YGL086W, strain mad1, hits give low values",0.955
same,normalized growth,"S. cerevisiae deletion strains, locus YGL248W, strain PDE1, hits give low values",1.01
same,normalized growth,"S. cerevisiae deletion strains, locus YGR078C, strain PAC10, hits give low values",0.868
same,normalized growth,"S. cerevisiae deletion strains, locus YGR135W, strain pre9, hits give low values",0.915
same,normalized growth,"S. cerevisiae deletion strains, locus YGR229C, strain SMI1, hits give low values",0.717 (active)
same,normalized growth,"S. cerevisiae deletion strains, locus YGR252W, strain gcn5, hits give low values",0.894
same,normalized growth,"S. cerevisiae deletion strains, locus YHR030C, strain SLT2, hits give low values",0.996 and 1
same,normalized growth,"S. cerevisiae deletion strains, locus YHR079C, strain IRE1 (second series), hits give low values",0.982
same,normalized growth,"S. cerevisiae deletion strains, locus YHR079C, strain IRE1, hits give low values",1.01
same,normalized growth,"S. cerevisiae deletion strains, locus YHR094C, strain hxt1, hits give low values",0.992
same,normalized growth,"S. cerevisiae deletion strains, locus YHR129C, strain ARP1, hits give low values",0.971
same,normalized growth,"S. cerevisiae deletion strains, locus YHR200W, strain rpn10, hits give low values",0.968
same,normalized growth,"S. cerevisiae deletion strains, locus YIL066C, strain RNR3, hits give low values",0.966
same,normalized growth,"S. cerevisiae deletion strains, locus YIL073C, strain SPO22, hits give low values",0.895
same,normalized growth,"S. cerevisiae deletion strains, locus YIL125W, strain kgd1, hits give low values",0.996
same,normalized growth,"S. cerevisiae deletion strains, locus YIR030C, strain dcg1, hits give low values",0.988
same,normalized growth,"S. cerevisiae deletion strains, locus YJL095W, strain BCK1, hits give low values",0.88 and 0.998
same,normalized growth,"S. cerevisiae deletion strains, locus YJL134W, strain LCB3, hits give low values",0.997
same,normalized growth,"S. cerevisiae deletion strains, locus YJL168C, strain set2, hits give low values",0.978
same,normalized growth,"S. cerevisiae deletion strains, locus YJL187C, strain SWE1 (second series), hits give low values",0.997
same,normalized growth,"S. cerevisiae deletion strains, locus YJR043C, strain POL32, hits give low values",0.83 (active)
same,normalized growth,"S. cerevisiae deletion strains, locus YJR066W, strain TOR1, hits give low values",0.932
same,normalized growth,"S. cerevisiae deletion strains, locus YJR075W, strain HOC1, hits give low values",0.891
same,normalized growth,"S. cerevisiae deletion strains, locus YKL009W, strain mrt4, hits give low values",0.98
same,normalized growth,"S. cerevisiae deletion strains, locus YKL068W, hits give low values",0.996
same,normalized growth,"S. cerevisiae deletion strains, locus YKL085W, strain MDH1 (second series), hits give low values",1.01
same,normalized growth,"S. cerevisiae deletion strains, locus YKL085W, strain MDH1, hits give low values",1.01
same,normalized growth,"S. cerevisiae deletion strains, locus YKL190W, strain CNB1, hits give low values",0.981
same,normalized growth,"S. cerevisiae deletion strains, locus YKR001C, strain vps1, hits give low values",0.92
same,normalized growth,"S. cerevisiae deletion strains, locus YLR039C, strain RIC1, hits give low values",0.991
same,normalized growth,"S. cerevisiae deletion strains, locus YLR058C, strain SHM2, hits give low values",1.01
same,normalized growth,"S. cerevisiae deletion strains, locus YLR102C, strain apc9, hits give low values",0.986
same,normalized growth,"S. cerevisiae deletion strains, locus YLR113W, strain HOG1, hits give low values",0.996
same,normalized growth,"S. cerevisiae deletion strains, locus YLR262C, strain YPT6, hits give low values",1.1
same,normalized growth,"S. cerevisiae deletion strains, locus YLR268W, strain sec22, hits give low values",0.951
same,normalized growth,"S. cerevisiae deletion strains, locus YLR330W, strain CHS5, hits give low values",1
same,normalized growth,"S. cerevisiae deletion strains, locus YLR342W, strain FKS1 (second series), hits give low values",0.955
same,normalized growth,"S. cerevisiae deletion strains, locus YLR371W, strain rom2, hits give low values",0.995
same,normalized growth,"S. cerevisiae deletion strains, locus YLR418C, strain cdc73, hits give low values",0.732 (active)
same,normalized growth,"S. cerevisiae deletion strains, locus YML016C, strain PPZ1, hits give low values",0.994
same,normalized growth,"S. cerevisiae deletion strains, locus YML032C, strain rad52, hits give low values",0.977
same,normalized growth,"S. cerevisiae deletion strains, locus YML124C, strain tub3, hits give low values",0.994
same,normalized growth,"S. cerevisiae deletion strains, locus YMR078C, strain ctf18, hits give low values",0.988
same,normalized growth,"S. cerevisiae deletion strains, locus YMR223W, strain ubp8, hits give low values",0.935
same,normalized growth,"S. cerevisiae deletion strains, locus YMR263W, strain SAP30, hits give low values",0.929
same,normalized growth,"S. cerevisiae deletion strains, locus YMR307W, strain GAS1, hits give low values",0.986
same,normalized growth,"S. cerevisiae deletion strains, locus YNL067W, strain RPL9B, hits give low values",0.952
same,normalized growth,"S. cerevisiae deletion strains, locus YNL128W, strain TEP1, hits give low values",0.986
same,normalized growth,"S. cerevisiae deletion strains, locus YNL153C, strain GIM3, hits give low values",0.883
same,normalized growth,"S. cerevisiae deletion strains, locus YNL183C, strain NPR1, hits give low values",0.916
same,normalized growth,"S. cerevisiae deletion strains, locus YNL233W, strain BNI4, hits give low values",0.92
same,normalized growth,"S. cerevisiae deletion strains, locus YNL250W, strain rad50, hits give low values",0.948
same,normalized growth,"S. cerevisiae deletion strains, locus YNL271C, strain bni1, hits give low values",0.966
same,normalized growth,"S. cerevisiae deletion strains, locus YNL298W, strain CLA4, hits give low values",0.981
same,normalized growth,"S. cerevisiae deletion strains, locus YNL307C, strain MCK1, hits give low values",0.894 (active)
same,normalized growth,"S. cerevisiae deletion strains, locus YNL322C, strain KRE1, hits give low values",0.997
same,normalized growth,"S. cerevisiae deletion strains, locus YNR052C, strain pop2, hits give low values",0.999
same,normalized growth,"S. cerevisiae deletion strains, locus YOL006C, strain TOP1, hits give low values",0.934
same,normalized growth,"S. cerevisiae deletion strains, locus YOL012C, strain htz1",1.73
same,normalized growth,"S. cerevisiae deletion strains, locus YOL147C, strain pex11, hits give low values",0.99
same,normalized growth,"S. cerevisiae deletion strains, locus YOR061W, strain CKA2, hits give low values",1
same,normalized growth,"S. cerevisiae deletion strains, locus YOR069W, strain VPS5, hits give low values",1
same,normalized growth,"S. cerevisiae deletion strains, locus YOR136W, strain idh2, hits give low values",0.973
same,normalized growth,"S. cerevisiae deletion strains, locus YOR144C, strain elg1, hits give low values",0.994
same,normalized growth,"S. cerevisiae deletion strains, locus YOR184W, strain ser1, hits give low values",0.875
same,normalized growth,"S. cerevisiae deletion strains, locus YOR231W, strain MKK1, hits give low values",0.989
same,normalized growth,"S. cerevisiae deletion strains, locus YOR316C, strain cot1, hits give low values",0.987
same,normalized growth,"S. cerevisiae deletion strains, locus YPL055C, strain LGE1, hits give low values",0.876
same,normalized growth,"S. cerevisiae deletion strains, locus YPL241C, strain CIN2, hits give low values",0.998
same,normalized growth,"S. cerevisiae deletion strains, locus YPL256C, strain CLN2, hits give low values",0.995
same,normalized growth,"S. cerevisiae deletion strains, locus YPR119W, strain clb2, hits give low values",0.999
same,normalized growth,"S. cerevisiae deletion strains, locus YPR141C, strain kar3, hits give low values",0.981
same,normalized growth,"S. cerevisiae deletion strains, locus YPR163C, strain tif3, hits give low values",0.996
same,normalized growth,"S. cerevisiae deletion strains, locus YPR167C, strain met16, hits give low values",0.992
same,normalized growth,"S. cerevisiae deletion strains, strain wtn01, hits give low values",0.927
same,normalized growth,"S. cerevisiae strains, strain wild type, hits give low values",0.925
